Test [1] concerns the target Bile acid receptor (Homo sapiens) (UniProt Q96RI1). Nature of the test: ATG_IR1_CIS: Attagene CIS-FACTORIAL HepG2 Assay for human Nuclear Receptor Subfamily 1 Group H Member 4 (NR1H4), IR1 submotif (AID 2282946). As to conditions: IR1 reporter transcription, actives raise or lower the signal. Put shortly:
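Readout: reporter transcript levels by RT-PCR with fluorescent capillary electrophoresis, from HepG2 cells transiently transfected with multiplexed cis-regulated reporters and dosed 24 h. Gain- or loss-of-signal fitted versus DMSO negative control.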

A short description of test [2]: ATG_GRE_CIS: Attagene CIS-FACTORIAL HepG2 Assay for human Glucocorticoid Response Elements (GRE) (AID 2282947). As to conditions: HepG2 GRE cis-reporter, Attagene multiplex mRNA; actives raise or lower the signal. Put shortly: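 HepG2, transient cis-reporter transfection, 24 h. Reporter mRNA: RT-PCR then CE, fluorescence. Fit both directions vs DMSO.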
The nature of test [3]: ATG_ISRE_CIS: Attagene CIS-FACTORIAL HepG2 Assay for human Interferon Regulatory Factor 1 (IRF1) binding to an Interferon-Stimulated Response Element (ISRE) (AID 2282948). Conditions: HepG2 ISRE cis-reporter (Attagene), mRNA transcription readout; actives raise or lower the signal. Put shortly:
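Signal reflects induction or loss of ISRE-linked reporter mRNA in transiently transfected HepG2 cells after a 24 h treatment, detected by fluorescent RT-PCR fragments on capillary electrophoresis and normalised to DMSO.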

The nature of test [4]: ATG_M_32_CIS: Attagene CIS-FACTORIAL HepG2 Assay for M32 Transcription Factor (Internal Marker) (AID 2282949).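 Note: background control marker of the multiplexed CIS panel rather than a real target.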 Conditions: HepG2 Attagene cis-factorial M32 reporter, mRNA; actives raise or lower the signal. Put shortly: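 Transient MRTU transfection of HepG2; 24 h compound treatment; TriZol RNA, oligo(dT) RT, reporter PCR, 6-FAM primer extension, HpaI cut, CE. Gain/loss of signal vs DMSO.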

Test [5] in a line: ATG_M_06_CIS: Attagene CIS-FACTORIAL HepG2 Assay for M06 Transcription Factor (Internal Marker) (AID 2282950). As to conditions: HepG2 Attagene CIS-FACTORIAL M06 internal marker reporter; actives raise or lower the signal. Put shortly: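 HepG2 cells transiently transfected with cis-regulated multiple reporter transcription units were exposed to chemical for 24 h; reporter mRNA was quantified by RT-PCR, 6-FAM primer labelling, HpaI digestion and capillary electrophoresis, fitted bidirectionally against DMSO.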

The target in test [6] is Hypoxia-inducible factor 1-alpha (Homo sapiens) (UniProt Q16665). Kind of test: ATG_HIF1a_CIS: Attagene CIS-FACTORIAL HepG2 Assay for human Hypoxia Inducible Factor 1 (HIF1A) (AID 2282951). Conditions: HepG2 Attagene cis-factorial HIF1a reporter transcription; actives raise or lower the signal. Put shortly:
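HepG2 cells transiently transfected with multiple cis-regulated reporter transcription units measure endogenous transcription factor activity. After 24 h exposure, reporter mRNA is quantified by RT-PCR with 6-FAM labelling, HpaI digestion and capillary electrophoresis. Bidirectional fitting against DMSO.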

Test [7] has as its target Hepatocyte nuclear factor 6 (Homo sapiens) (UniProt Q9UBC0). Nature of the test: ATG_HNF6_CIS: Attagene CIS-FACTORIAL HepG2 Assay for human Hepatocyte Nuclear Factor 6 (HNF6) (AID 2282952). As to conditions: HepG2 Attagene cis-factorial HNF6 reporter transcription; actives raise or lower the signal. Put shortly: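 First, HepG2 cells were transfected with the multiplexed cis reporter library and dosed with chemical for 24 h. Next, RNA was reverse-transcribed, PCR-amplified and fluorescently labelled. Finally, HpaI-digested fragments were read by capillary electrophoresis.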

For test [8], the target named is Heat shock factor protein 1 (Homo sapiens) (UniProt Q00613). Nature of the test: ATG_HSE_CIS: Attagene CIS-FACTORIAL HepG2 Assay for human Heat Shock Transcription Factor 1 (HSE) (AID 2282953). As to conditions: HepG2 HSE cis-reporter, Attagene RNA transcription; actives raise or lower the signal. Put shortly: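 HepG2 cells transiently transfected with multiple reporter transcription units under cis-regulatory promoter control, measuring endogenous transcription factor activity. After 24 h chemical exposure, reporter mRNA quantified by RT-PCR, fluorescent labelling, HpaI digestion and capillary electrophoresis; bidirectional fit versus DMSO.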

Test [9] can be described thus: ATG_MRE_CIS: Attagene CIS-FACTORIAL HepG2 Assay for human Metal Responsive Element (MRE) (AID 2282954). As to conditions: HepG2 MRE cis-reporter transcription, Attagene multiplex; actives raise or lower the signal. Put shortly:
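Readout: capillary electrophoresis of 6-FAM-labelled, HpaI-digested RT-PCR reporter products. System: HepG2 cells carrying transient multiplexed cis reporters, dosed 24 h. Analysis: bidirectional fit, DMSO baseline.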

Test [10] can be described thus: ATG_PBREM_CIS: Attagene CIS-FACTORIAL HepG2 Assay for human Phenobarbital-responsive Enhancer Module (PBREM) (AID 2282955). Conditions: HepG2 PBREM cis-reporter, Attagene multiplexed transcription; actives raise or lower the signal. Put shortly:
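HepG2 cells transiently transfected with multiple cis-regulated reporter units measure endogenous transcription factor activity; 24 h compound exposure. Reporter mRNA quantified by RT-PCR, fluorescent labelling, HpaI digestion and capillary electrophoresis; bidirectional fit versus DMSO.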

Activity calls are given as the source filed them. Rule for the calls: active = hit-call score of the fitted dose curve at least 0.9, where 1 is the maximum; inactive = score below 0.9.

Hepatocyte nuclear factor 6 (Homo sapiens), sequence (Q9UBC0 whole entry, looked up, the tested form may be a part): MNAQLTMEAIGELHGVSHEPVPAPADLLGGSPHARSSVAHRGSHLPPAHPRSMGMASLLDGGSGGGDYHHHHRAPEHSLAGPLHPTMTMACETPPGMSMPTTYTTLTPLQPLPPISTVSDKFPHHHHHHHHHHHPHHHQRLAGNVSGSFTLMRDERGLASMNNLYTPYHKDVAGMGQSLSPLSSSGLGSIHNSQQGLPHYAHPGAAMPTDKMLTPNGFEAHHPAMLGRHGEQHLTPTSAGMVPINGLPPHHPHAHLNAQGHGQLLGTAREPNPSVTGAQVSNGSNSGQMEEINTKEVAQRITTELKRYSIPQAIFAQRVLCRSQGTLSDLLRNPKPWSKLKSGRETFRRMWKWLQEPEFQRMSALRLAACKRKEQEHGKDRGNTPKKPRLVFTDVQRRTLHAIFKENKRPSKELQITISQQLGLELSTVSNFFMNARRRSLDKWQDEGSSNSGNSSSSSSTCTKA
Heat shock factor protein 1 (Homo sapiens), sequence (Q00613 whole entry, looked up): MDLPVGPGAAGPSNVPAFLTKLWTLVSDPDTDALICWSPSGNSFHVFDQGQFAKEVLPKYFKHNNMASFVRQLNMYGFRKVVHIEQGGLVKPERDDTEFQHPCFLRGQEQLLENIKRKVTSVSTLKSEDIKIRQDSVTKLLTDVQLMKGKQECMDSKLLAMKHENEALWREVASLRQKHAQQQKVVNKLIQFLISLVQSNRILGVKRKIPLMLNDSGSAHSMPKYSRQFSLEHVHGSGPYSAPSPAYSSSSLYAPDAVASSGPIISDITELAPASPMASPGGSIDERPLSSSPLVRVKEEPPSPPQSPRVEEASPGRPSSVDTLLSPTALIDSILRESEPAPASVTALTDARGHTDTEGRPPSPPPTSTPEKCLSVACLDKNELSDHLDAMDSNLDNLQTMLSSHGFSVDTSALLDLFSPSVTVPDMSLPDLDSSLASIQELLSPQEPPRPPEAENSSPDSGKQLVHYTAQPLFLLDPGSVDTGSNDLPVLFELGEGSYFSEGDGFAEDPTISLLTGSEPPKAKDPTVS
Hypoxia-inducible factor 1-alpha (Homo sapiens), sequence (Q16665 whole entry, looked up): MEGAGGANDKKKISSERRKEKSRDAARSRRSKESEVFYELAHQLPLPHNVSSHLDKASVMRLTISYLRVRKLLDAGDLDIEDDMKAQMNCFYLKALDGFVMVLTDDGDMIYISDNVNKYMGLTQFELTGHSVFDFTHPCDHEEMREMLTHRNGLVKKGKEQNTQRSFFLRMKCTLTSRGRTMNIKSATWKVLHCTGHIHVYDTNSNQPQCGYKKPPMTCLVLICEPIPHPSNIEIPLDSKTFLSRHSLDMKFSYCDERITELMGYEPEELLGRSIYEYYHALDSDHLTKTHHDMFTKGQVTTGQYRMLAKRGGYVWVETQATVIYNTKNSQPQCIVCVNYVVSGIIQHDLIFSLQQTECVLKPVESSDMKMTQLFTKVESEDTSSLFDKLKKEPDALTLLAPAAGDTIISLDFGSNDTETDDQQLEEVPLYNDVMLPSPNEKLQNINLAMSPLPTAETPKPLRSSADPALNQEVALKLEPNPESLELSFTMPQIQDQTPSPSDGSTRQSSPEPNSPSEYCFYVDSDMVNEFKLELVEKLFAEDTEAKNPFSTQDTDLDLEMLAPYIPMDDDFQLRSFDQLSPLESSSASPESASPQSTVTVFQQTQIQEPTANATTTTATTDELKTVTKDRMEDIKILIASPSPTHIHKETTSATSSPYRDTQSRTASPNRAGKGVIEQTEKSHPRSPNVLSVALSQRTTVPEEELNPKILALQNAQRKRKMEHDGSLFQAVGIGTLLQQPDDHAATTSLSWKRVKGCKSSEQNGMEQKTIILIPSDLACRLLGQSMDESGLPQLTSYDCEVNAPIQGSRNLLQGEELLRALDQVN
Bile acid receptor (Homo sapiens), sequence (Q96RI1 whole entry, looked up): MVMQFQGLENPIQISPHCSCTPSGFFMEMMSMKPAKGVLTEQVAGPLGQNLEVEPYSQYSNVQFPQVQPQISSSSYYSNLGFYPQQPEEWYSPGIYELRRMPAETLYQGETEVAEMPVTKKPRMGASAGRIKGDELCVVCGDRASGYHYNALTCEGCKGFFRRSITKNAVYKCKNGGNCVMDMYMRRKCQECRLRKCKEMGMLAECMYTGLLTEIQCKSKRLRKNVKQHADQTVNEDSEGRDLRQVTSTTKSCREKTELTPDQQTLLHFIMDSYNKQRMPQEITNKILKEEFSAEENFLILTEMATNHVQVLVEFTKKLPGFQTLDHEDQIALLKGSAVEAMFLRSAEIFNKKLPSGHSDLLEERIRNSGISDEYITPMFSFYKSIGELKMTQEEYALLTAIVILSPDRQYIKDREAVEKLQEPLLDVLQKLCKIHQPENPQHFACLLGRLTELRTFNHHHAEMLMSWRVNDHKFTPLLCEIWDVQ

As for `COc1ccc(OC)c(OC)c1`, the result in [1], in test [2], in [3], in test [4], in [5] and in test [6] was inactive. Also, the compound was classed as inactive in [7], in test [8], in test [9] and in [10].

For `COc1cccc(OC)c1`, the outcome in [1], in test [2], in [3], in test [4], in test [5] and in test [6] was inactive. Besides, the call in test [7], in test [8], in test [9] and in test [10] was inactive.

In general, AC50 refers to the concentration at which the activity in the assay is half-maximal. For the compound `COc1cc(C(C)(C)C)c(O)c(C(C)(C)C)c1`, the half-maximal activity concentration (AC50) in [1] was 69.8 µM (active). For the same compound, the call in [2], in [3], in [4], in test [5], in test [6] and in [7] was inactive. The call in test [8] and in test [9] was inactive.

On to `CCC(C(=O)NC(N)=O)c1ccccc1` (centres undefined), for which the call in test [1], in [2], in [3], in [4], in test [5] and in test [6] was inactive. In addition, the call in test [7], in test [8] and in test [9] was inactive.

On to `NCCOCCO`, for which the call in test [1], in test [2], in test [3], in test [4], in test [5] and in [7] was inactive. Further, the compound was called inactive in test [8] and in test [9]. Besides, the AC50 in [6] is 30.2 µM (active).

For the compound `O=C(O)c1snc(Cl)c1Cl`, the compound was called inactive in test [1], in [2], in test [4], in test [5], in test [6] and in test [10]. The AC50 in test [3] is 136 µM (active); in test [7], 153 µM (active); in test [8] it was 158 µM (active); in [9] it was 161 µM (active).

As for `CC(C)(N)CO`, the compound was classed as inactive in test [1], in test [2], in test [3], in test [4], in [5] and in [6]. Further, the outcome in test [7], in [8] and in [9] was inactive.

Regarding `CC(=O)OCc1ccc2c(c1)OCO2`, the outcome in test [1], in test [2], in test [3], in [4], in [5] and in [6] was inactive. The outcome in [7], in [8] and in [9] was inactive.

In the case of `O=Cc1ccc(F)cc1`, the result in [1], in test [2], in [3], in [4], in test [5] and in [6] was inactive. Besides, in test [7], the result was inactive.

`CN(C)CCCN`: the compound was called inactive in test [1], in test [2], in test [3], in [4], in [5] and in test [6]. The compound was called inactive in test [7], in [8], in test [9] and in test [10].

Regarding `COc1c(Cl)c(Cl)c(Cl)c(Cl)c1Cl`, the result in test [1], in test [2], in [3], in [4], in test [5] and in test [6] was inactive. In addition, the compound was classed as inactive in test [7] and in test [8].

For `C=CC(C)(O)CCC=C(C)CCC=C(C)C` (centres undefined), the result in test [1] and in test [4] was inactive. The AC50 in test [2] is 100 µM (active); in test [3], 170 µM (active); in test [5], 166 µM (active); in [6] it was 170 µM (active); in test [7] it was 158 µM (active); in test [8] it was 163 µM (active). Besides, the AC50 in [9] is 136 µM (active).

As for `N#Cc1ccc(CC(=NNC(=O)Nc2ccc(OC(F)(F)F)cc2)c2cccc(C(F)(F)F)c2)cc1`, the call in [1], in test [2], in [3], in test [4], in [5] and in [6] was inactive. For the same compound, the call in test [7], in test [8] and in [10] was inactive.

On to `CCCC(=O)c1cc(O)c(O)cc1O`, for which the result in [1], in test [2], in [3], in [4], in test [5] and in [6] was inactive. In addition, the compound was classed as inactive in test [7], in [8] and in test [10].

Consider `CC(C)(C#N)c1cc(Cn2cncn2)cc(C(C)(C)C#N)c1`, for which the compound was called inactive in [1], in test [2], in [3], in [4], in test [5] and in test [6]. The call in [7], in [8], in [9] and in [10] was inactive.

In the case of `CC(C)OP(=O)(CP(=O)(OC(C)C)OC(C)C)OC(C)C`, the compound was called inactive in test [1], in [2], in [3], in test [4], in test [5] and in test [6]. Besides, the call in test [7], in [9] and in test [10] was inactive.

As for `COC(C(=O)O)c1ccccc1` (centres undefined), the compound was classed as inactive in test [1], in [2], in test [3], in [4], in test [5] and in test [6]. The call in test [7], in test [8], in [9] and in test [10] was inactive.

With `Clc1cccc(Cl)n1`, the compound was classed as inactive in [1], in test [2], in [3], in test [4], in test [5] and in test [6]. Moreover, the call in test [7], in [8] and in test [9] was inactive.

In the case of `CCc1c(C)cc(N)c(CC)c1N`, the compound was classed as inactive in test [1], in test [2], in [3], in [4], in test [5] and in [6]. Moreover, the outcome in [7], in test [8] and in test [9] was inactive.

`CC(C)(C)C(=O)c1ccccc1`: the compound was classed as inactive in [1], in test [2], in test [3], in [4], in test [5] and in test [6]. The call in test [7] and in test [9] was inactive.

For `CC1(C)CCC(C)(C)c2cc(C(=O)Nc3ccc(C(=O)O)cc3)ccc21`, the AC50 in [1] was 4.75 µM (active); in test [3], 100 µM (active); in [6], 55.1 µM (active); in [8], 157 µM (active); in test [9], 74.5 µM (active). For the same compound, the compound was classed as inactive in test [2], in [4], in test [5], in test [7] and in [10].

`NC(=O)c1ccccc1Cl`: the outcome in test [1], in [2], in [4], in [5], in test [6] and in [7] was inactive. For the same compound, the outcome in test [9] was inactive. The concentration at half-maximal activity (AC50) in test [3] is 100 µM (active); in test [8], 62.7 µM (active).

On to `c1cc(C(c2ccc(OCC3CO3)cc2)c2ccc(OCC3CO3)cc2)ccc1OCC1CO1` (centres undefined), for which the compound was classed as inactive in test [1], in test [2], in test [4] and in test [5]. In addition, the concentration at half-maximal activity (AC50) is 14.7 µM (active) in [3]; 56.4 µM (active) in [6]; 25.3 µM (active) in test [7]; 12.5 µM (active) in [8]; 13.4 µM (active) in test [9].

As to `CC(C#N)(CCC(=O)O)N=NC(C)(C#N)CCC(=O)O` (centres undefined), the compound was classed as inactive in test [1], in test [2], in test [3], in test [4], in [5] and in test [6]. Further, the outcome in [7], in test [8], in [9] and in test [10] was inactive.

With `O=C1O[C@@H]2[C@@H](O)[C@H](O)O[C@@H]2[C@H]1O`, the result in test [1], in test [2], in test [3], in [4], in [5] and in test [6] was inactive. Besides, the compound was called inactive in test [7], in test [8] and in [10].

The values above are taken from PubChem BioAssay (EPA / NIEHS).
